# In PubChem BioAssay (Tox21):
# Records with an inconclusive call do not appear. The source made the active and inactive calls. Calls come from the whole dose curve; as a rule, active = well fitted curve in the direction sought with a large enough effect in the repeat runs; inconclusive = weak or mixed curves; inactive = no such curve, though single readings can be large; an effect the other way counts as inactive or inconclusive.
# Legend:
# [1] = target: Cytochrome P450 2C19 (Homo sapiens) (UniProt P33261); assay: Cytochrome P450 Family 2 Subfamily C Member 19 (CYP2C19) small molecule antagonists: luciferase reporter qHTS assay (AID 1671197); note: nearly all actives have a fitted effect of over 65% in size
# Outline: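 Inhibition of CYP2C19 was scored from loss of luminescence in a P450-Glo proluciferin substrate assay, NADPH-started and run 1 h at 37C, with ketoconazole as positive control.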
# [2] = target: Cytochrome P450 2C9 (Homo sapiens) (UniProt P11712); assay: Cytochrome P450 Family 2 Subfamily C Member 9 (CYP2C9) small molecule antagonists: luciferase reporter qHTS assay (AID 1671198); note: nearly all actives have a fitted effect of over 50% in size
# Outline: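 CYP2C9 activity was measured with a P450-Glo proluciferin substrate. Enzyme–substrate mix was held with compound for 10 min at room temperature, then NADPH regeneration solution was added for 1 h at 37C. Luciferin product was read as luminescence.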
# [3] = target: Cytochrome P450 1A2 (Homo sapiens) (UniProt P05177); assay: Cytochrome P450 Family 1 Subfamily A Member 2 (CYP1A2) small molecule antagonists: luciferase reporter qHTS assay (AID 1671199); note: nearly all actives have a fitted effect of over 50% in size
# Outline: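 Human CYP1A2 activity measured with a P450-Glo proluciferin substrate; compounds in DMSO preincubated 10 min at room temperature with enzyme-substrate mix, then NADPH regeneration system added for 1 h. Luciferin detection reagent, 20 min, luminescence read.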
# [4] = target: Voltage-gated inwardly rectifying potassium channel KCNH2 (Homo sapiens) (UniProt Q12809); assay: Human Ether-a-go-go-Related Gene (hERG) channel small molecule antagonists: fluorescence cell-based qHTS assay (AID 1671200); note: nearly all actives have a fitted effect of over 50% in size
# Outline: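 Quantitative HTS in hERG-U2OS cells: thallium entry through the channel reports activity, read as continuous 480/540 nm fluorescence over 2 min after stimulus addition.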
# [5] = target: Cytochrome P450 3A4 (Homo sapiens) (UniProt P08684); assay: Cytochrome P450 Family 3 Subfamily A Member 4 (CYP3A4) small molecule antagonists: luciferase reporter qHTS assay (AID 1671201); note: nearly all actives have a fitted effect of over 50% in size
# Outline: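 Inhibition of CYP3A4 is measured as loss of light: the enzyme converts a proluciferin substrate to luciferin, detected luminescently. Reaction ran 1 h at room temperature with NADPH regeneration after a 10 min compound preincubation.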
# Potency is the fitted concentration of half-maximal effect.
# Cytochrome P450 2C9 (Homo sapiens), sequence (P11712 whole entry, looked up): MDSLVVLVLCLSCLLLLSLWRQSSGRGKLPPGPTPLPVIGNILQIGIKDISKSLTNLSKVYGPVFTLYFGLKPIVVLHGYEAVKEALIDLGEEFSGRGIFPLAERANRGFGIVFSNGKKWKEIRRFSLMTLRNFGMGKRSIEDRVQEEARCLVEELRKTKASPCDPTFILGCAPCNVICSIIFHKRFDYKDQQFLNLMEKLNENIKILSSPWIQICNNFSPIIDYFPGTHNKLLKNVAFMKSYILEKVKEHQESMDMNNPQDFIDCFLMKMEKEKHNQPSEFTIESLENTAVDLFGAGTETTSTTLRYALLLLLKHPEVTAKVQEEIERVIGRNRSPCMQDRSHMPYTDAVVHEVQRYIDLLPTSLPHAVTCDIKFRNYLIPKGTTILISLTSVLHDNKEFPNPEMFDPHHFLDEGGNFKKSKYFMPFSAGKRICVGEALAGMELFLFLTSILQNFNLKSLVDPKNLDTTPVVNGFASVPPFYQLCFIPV
# Cytochrome P450 3A4 (Homo sapiens), sequence (P08684 whole entry, looked up): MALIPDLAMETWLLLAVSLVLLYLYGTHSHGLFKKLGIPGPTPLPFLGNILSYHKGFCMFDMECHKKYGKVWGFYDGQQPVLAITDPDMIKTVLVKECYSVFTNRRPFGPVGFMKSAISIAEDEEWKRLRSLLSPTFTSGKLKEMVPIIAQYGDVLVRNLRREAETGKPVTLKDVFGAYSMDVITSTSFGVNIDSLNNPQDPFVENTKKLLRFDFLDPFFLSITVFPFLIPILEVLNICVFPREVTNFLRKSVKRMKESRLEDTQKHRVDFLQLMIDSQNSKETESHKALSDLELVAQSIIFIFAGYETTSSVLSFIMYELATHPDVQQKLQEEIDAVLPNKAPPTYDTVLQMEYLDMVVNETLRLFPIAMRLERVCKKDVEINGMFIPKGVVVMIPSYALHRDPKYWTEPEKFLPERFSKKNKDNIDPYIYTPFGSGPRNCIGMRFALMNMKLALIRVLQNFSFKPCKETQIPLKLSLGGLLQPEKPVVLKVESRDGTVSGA
# Cytochrome P450 2C19 (Homo sapiens), sequence (P33261 whole entry, looked up): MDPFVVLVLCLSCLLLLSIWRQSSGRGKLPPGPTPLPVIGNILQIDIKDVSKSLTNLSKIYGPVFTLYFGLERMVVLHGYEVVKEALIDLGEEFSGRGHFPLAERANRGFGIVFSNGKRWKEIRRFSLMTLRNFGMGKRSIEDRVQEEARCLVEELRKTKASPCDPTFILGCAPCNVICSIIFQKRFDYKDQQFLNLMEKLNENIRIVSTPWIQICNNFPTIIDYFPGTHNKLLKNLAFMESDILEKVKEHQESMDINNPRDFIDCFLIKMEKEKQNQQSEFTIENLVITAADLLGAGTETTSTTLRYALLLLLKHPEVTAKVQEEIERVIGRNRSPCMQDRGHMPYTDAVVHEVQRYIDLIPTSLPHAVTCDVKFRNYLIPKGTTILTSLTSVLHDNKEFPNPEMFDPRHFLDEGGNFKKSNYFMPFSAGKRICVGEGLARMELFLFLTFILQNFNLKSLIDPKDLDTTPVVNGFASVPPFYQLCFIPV
# Cytochrome P450 1A2 (Homo sapiens), sequence (P05177 whole entry, looked up): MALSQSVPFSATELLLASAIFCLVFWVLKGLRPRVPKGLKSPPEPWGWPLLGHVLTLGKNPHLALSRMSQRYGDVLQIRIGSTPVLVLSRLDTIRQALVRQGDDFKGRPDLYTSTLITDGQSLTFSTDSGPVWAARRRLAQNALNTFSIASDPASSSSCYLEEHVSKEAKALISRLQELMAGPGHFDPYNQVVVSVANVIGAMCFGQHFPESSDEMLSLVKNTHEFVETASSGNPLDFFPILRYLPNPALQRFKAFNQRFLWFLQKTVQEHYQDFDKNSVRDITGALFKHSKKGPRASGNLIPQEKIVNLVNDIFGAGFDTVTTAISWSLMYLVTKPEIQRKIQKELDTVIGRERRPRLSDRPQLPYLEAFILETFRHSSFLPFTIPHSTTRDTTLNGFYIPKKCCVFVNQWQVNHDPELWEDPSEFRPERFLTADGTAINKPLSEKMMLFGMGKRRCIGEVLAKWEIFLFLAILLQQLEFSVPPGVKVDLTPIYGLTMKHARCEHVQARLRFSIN
# Voltage-gated inwardly rectifying potassium channel KCNH2 (Homo sapiens), sequence (Q12809 whole entry, looked up): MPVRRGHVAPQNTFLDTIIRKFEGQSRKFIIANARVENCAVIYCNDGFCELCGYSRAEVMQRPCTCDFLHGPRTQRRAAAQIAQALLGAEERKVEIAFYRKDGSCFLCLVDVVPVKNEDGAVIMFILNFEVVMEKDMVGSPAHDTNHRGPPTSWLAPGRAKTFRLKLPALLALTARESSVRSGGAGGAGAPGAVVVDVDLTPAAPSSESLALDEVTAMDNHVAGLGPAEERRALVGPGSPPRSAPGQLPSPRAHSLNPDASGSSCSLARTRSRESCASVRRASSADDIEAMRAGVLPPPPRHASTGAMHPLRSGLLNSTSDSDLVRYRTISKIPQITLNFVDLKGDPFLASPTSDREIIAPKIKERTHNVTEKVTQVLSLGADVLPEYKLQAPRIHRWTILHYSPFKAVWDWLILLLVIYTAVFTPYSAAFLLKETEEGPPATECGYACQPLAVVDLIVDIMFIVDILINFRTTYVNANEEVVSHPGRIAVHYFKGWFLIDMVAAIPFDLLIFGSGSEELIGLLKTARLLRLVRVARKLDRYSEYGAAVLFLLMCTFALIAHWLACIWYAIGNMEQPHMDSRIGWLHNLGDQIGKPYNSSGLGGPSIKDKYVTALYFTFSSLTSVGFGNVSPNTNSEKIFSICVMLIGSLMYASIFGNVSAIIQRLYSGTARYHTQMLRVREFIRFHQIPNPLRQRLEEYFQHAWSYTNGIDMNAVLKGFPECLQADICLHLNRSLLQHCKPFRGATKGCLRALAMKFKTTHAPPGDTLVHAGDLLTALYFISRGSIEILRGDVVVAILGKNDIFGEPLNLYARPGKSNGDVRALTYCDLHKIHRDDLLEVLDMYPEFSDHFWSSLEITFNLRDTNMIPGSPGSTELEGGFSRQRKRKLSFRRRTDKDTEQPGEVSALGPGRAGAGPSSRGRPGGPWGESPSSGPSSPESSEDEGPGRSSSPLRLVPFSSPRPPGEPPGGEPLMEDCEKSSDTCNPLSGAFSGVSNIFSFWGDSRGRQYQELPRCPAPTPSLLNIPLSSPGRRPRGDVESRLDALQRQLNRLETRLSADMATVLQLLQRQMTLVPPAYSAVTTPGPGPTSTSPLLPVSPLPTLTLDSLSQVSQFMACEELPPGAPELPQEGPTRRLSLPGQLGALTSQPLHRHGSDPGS
SMILES,Potency [1],Potency [2],Potency [3],Potency [4],Potency [5]
O=C(OCC(COC(=O)c1ccccc1)(COC(=O)c1ccccc1)COC(=O)c1ccccc1)c1ccccc1,3.55 µM (active),5.63 µM (active),inactive,inactive,inactive
Cc1cc(O)c2ccccc2c1O,11 µM (active),12.3 µM (active),1.23 µM (active),3.38 µM (active),–
Oc1cc2ccccc2c2ccccc12,1.12 µM (active),5.03 µM (active),0.0502 µM (active),inactive,6.33 µM (active)
NNc1nc(-c2ccc([N+](=O)[O-])cc2)cs1,5.03 µM (active),5.64 µM (active),3.99 µM (active),19.5 µM (active),5.03 µM (active)
COC(=O)C1=C(C)NC(C)=C(C(=O)OCCc2ccc(N3CCN(C(c4ccccc4)c4ccccc4)CC3)cc2)C1c1cccc([N+](=O)[O-])c1 (stereo unspecified),7.76 µM (active),0.436 µM (active),14.4 µM (active),inactive,–
CCCC/C=C/CCCCO,inactive,71 µM (active),inactive,inactive,inactive
O=C1C=CC(=O)N1c1ccc(Cc2ccc(N3C(=O)C=CC3=O)cc2)cc1,7.96 µM (active),5.64 µM (active),20 µM (active),34.7 µM (active),35.6 µM (active)
CCOC(=O)O[C@]1(C(=O)OCCl)CC[C@H]2[C@@H]3CCC4=CC(=O)C=C[C@]4(C)[C@H]3[C@@H](O)C[C@@]21C,inactive,inactive,inactive,inactive,–
C[C@H]1[C@H]2CC[C@H]3[C@@H]4CC=C5C[C@@H](N(C)C)CC[C@]5(C)[C@H]4CC[C@]23CN1C,inactive,inactive,inactive,inactive,–
